{"source": "paper PMC7862700", "about": "“An all-to-all approach to the identification of sequence-specific readers for epigenetic DNA modifications on cytosine”", "assay_in_all_cases": "DAPPL (digital affinity profiling via proximity ligation, sequencing); 10 mM Tris-HCl pH 7.5, 50 mM NaCl, 1 mM DTT, 4% glycerol, room temperature, 30 min; GST-TFs on glutathione beads, 16-mer random dsDNA library, 0.1% formaldehyde crosslink after washing; high values mean tight binding", "key": {"GABPA": {"target": "T1, GABPA (Homo sapiens, UniProt Q06546 1-454)", "T1 sequence": "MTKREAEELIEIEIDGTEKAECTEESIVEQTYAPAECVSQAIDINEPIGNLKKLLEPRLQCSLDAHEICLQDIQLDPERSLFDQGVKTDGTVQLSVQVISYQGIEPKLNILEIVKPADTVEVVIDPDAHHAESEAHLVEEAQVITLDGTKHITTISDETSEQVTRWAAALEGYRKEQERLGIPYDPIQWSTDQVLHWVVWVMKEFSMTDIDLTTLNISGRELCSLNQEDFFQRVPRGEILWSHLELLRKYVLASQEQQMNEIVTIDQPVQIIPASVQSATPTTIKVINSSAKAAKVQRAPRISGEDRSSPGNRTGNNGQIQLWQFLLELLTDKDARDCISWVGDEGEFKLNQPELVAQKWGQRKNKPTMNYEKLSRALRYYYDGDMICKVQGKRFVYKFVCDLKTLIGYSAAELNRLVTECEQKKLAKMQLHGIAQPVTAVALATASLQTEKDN", "settings": "protein: recombinant; tags: N-terminal GST; dsDNA, one strand shown", "summary_of_the_method": "(§1)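 After expression in yeast as GST fusions, human transcription factors were bound to glutathione beads, DNA-barcoded and mixed with a tag-only sample. The pools were incubated with 200 nmole of a 16-mer random double-stranded DNA library in Tris/NaCl/DTT/glycerol buffer (30 min, room temperature), washed and crosslinked with 0.1% formaldehyde. Proximity ligation with BsaI/T4 ligase ran for 1 h at 37 °C, before PCR amplification and sequencing on an Illumina NextSeq500. Binding signal is a hexamer's read frequency for a factor divided by its frequency for the tag-only sample.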"}, "ELF1": {"target": "ELF1 (Homo sapiens, UniProt P32519 1-619)", "sequence (P32519 whole entry)": "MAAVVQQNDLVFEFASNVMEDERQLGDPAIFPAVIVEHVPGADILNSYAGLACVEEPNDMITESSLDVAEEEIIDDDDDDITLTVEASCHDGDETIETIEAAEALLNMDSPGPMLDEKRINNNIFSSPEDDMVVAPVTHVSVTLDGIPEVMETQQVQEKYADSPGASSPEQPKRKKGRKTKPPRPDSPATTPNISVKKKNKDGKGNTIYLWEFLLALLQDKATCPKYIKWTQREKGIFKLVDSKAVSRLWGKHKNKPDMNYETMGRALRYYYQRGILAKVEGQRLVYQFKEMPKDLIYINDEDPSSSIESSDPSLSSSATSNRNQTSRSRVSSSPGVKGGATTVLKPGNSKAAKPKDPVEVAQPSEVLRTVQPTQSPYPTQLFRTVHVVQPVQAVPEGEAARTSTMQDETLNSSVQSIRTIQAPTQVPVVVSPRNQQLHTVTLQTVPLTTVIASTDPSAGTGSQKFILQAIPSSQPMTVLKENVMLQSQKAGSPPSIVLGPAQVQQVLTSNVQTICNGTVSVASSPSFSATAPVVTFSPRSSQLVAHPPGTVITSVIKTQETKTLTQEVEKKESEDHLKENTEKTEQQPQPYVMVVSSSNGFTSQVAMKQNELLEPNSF", "settings": "protein: recombinant; tags: N-terminal GST; dsDNA, one strand shown", "summary_of_the_method": "as §1"}, "EHF": {"target": "T2, EHF (Homo sapiens, UniProt Q9NZC4 1-300)", "T2 sequence": "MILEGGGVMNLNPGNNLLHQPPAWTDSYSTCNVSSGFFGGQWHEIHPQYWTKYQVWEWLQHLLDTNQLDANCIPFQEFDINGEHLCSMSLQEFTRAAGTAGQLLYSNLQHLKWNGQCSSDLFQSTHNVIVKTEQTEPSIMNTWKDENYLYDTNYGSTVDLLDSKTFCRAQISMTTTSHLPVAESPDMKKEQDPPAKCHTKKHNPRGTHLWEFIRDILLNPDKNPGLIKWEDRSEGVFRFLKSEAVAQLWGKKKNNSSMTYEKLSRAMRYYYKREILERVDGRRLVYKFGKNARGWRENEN", "settings": "protein: recombinant; tags: N-terminal GST; dsDNA, one strand shown", "summary_of_the_method": "as §1"}, "SPIB": {"target": "SPIB (Homo sapiens, UniProt Q01892 1-262)", "sequence (Q01892 whole entry)": "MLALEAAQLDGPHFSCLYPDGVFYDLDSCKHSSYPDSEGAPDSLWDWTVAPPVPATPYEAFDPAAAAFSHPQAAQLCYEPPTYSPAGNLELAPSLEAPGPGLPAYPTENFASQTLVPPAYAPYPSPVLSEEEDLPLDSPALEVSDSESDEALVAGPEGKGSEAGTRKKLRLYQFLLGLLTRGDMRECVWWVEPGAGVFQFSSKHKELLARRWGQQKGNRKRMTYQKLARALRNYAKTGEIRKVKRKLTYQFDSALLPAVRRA", "settings": "protein: recombinant; tags: N-terminal GST; dsDNA, one strand shown", "summary_of_the_method": "as §1"}, "ELK3": {"target": "T3, ELK3 (Homo sapiens, UniProt P41970 1-407)", "T3 sequence": "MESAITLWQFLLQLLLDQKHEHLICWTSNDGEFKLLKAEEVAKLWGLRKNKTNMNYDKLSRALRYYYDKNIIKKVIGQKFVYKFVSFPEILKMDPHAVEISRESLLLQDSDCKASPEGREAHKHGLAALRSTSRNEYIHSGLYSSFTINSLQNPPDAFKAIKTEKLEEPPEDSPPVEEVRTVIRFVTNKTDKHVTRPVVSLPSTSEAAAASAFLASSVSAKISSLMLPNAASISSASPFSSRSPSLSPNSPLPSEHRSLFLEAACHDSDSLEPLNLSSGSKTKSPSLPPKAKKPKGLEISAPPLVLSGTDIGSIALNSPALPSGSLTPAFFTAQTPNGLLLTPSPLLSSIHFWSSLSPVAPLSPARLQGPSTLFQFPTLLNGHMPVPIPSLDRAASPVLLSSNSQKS", "settings": "protein: recombinant; tags: N-terminal GST; dsDNA, one strand shown", "summary_of_the_method": "as §1"}, "HSF1": {"target": "HSF1 (Homo sapiens, UniProt Q00613 1-529)", "sequence (Q00613 whole entry)": "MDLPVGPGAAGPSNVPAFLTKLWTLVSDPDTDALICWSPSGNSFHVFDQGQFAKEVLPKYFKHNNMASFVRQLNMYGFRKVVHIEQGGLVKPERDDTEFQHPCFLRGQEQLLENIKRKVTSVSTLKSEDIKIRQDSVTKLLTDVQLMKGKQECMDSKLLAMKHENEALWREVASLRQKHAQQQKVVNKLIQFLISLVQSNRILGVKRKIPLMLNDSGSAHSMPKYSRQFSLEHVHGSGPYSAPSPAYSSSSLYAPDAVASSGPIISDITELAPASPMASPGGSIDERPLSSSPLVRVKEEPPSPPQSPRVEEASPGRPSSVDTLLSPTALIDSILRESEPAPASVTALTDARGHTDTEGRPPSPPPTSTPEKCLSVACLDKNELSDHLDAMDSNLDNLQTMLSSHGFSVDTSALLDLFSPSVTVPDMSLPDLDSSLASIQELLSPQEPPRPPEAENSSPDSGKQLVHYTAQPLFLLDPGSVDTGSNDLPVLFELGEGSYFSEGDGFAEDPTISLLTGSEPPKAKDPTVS", "settings": "protein: recombinant; tags: N-terminal GST; chain copies: 3; dsDNA, one strand shown", "summary_of_the_method": "as §1"}, "SPIC": {"target": "T4, SPIC (Homo sapiens, UniProt Q8N5J4 1-248)", "T4 sequence": "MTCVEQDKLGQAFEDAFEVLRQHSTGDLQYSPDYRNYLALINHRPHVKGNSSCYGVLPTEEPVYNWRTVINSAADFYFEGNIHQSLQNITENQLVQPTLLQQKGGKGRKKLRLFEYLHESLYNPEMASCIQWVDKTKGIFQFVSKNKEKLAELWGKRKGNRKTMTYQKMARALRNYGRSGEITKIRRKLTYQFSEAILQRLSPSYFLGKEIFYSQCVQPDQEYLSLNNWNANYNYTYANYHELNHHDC", "settings": "protein: recombinant; tags: N-terminal GST; dsDNA, one strand shown", "summary_of_the_method": "as §1"}, "ELF4": {"target": "ELF4 (Homo sapiens, UniProt Q99607 1-663)", "sequence (Q99607 whole entry)": "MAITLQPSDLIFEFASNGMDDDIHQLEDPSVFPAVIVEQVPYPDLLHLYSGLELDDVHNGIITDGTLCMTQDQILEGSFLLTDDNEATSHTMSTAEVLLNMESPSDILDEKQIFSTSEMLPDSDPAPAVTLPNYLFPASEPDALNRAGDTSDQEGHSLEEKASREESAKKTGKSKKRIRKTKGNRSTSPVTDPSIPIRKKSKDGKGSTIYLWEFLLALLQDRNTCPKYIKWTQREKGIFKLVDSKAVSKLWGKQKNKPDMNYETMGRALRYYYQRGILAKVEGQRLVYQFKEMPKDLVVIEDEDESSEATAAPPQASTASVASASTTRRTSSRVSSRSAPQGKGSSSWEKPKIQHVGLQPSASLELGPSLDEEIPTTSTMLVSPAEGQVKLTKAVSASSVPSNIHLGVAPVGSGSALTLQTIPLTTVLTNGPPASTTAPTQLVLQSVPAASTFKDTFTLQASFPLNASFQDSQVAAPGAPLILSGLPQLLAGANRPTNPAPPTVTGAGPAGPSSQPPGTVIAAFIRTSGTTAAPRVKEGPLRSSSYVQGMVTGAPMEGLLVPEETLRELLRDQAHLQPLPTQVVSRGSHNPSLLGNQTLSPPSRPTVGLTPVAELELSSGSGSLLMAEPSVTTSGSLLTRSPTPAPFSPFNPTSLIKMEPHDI", "settings": "protein: recombinant; tags: N-terminal GST; dsDNA, one strand shown", "summary_of_the_method": "as §1"}, "ETV2": {"target": "T5, ETV2 (Homo sapiens, UniProt O00321 1-342)", "T5 sequence": "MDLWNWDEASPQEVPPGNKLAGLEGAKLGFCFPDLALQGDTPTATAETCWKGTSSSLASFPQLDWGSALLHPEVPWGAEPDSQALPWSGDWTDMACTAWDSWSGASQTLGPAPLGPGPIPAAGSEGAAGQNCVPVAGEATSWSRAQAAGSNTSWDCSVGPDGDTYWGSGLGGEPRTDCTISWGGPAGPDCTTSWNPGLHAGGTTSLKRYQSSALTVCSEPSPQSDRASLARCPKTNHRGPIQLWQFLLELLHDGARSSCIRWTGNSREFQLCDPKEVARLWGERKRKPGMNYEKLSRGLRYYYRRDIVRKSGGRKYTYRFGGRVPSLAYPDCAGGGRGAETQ", "settings": "protein: recombinant; tags: N-terminal GST; dsDNA, one strand shown", "summary_of_the_method": "as §1"}, "CRX": {"target": "CRX (Homo sapiens, UniProt O43186 1-299)", "sequence (O43186 whole entry)": "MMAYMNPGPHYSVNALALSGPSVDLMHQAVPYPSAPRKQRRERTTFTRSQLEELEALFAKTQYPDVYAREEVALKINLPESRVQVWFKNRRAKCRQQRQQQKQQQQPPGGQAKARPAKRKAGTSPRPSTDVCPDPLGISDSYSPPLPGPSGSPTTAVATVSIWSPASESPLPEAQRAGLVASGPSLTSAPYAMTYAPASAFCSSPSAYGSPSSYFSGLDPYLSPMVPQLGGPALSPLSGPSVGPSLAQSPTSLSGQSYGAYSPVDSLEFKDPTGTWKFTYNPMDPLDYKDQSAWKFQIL", "settings": "protein: recombinant; tags: N-terminal GST; dsDNA, one strand shown", "summary_of_the_method": "as §1"}, "ETV1": {"target": "ETV1 (Homo sapiens, UniProt P50549 1-477)", "sequence (P50549 whole entry)": "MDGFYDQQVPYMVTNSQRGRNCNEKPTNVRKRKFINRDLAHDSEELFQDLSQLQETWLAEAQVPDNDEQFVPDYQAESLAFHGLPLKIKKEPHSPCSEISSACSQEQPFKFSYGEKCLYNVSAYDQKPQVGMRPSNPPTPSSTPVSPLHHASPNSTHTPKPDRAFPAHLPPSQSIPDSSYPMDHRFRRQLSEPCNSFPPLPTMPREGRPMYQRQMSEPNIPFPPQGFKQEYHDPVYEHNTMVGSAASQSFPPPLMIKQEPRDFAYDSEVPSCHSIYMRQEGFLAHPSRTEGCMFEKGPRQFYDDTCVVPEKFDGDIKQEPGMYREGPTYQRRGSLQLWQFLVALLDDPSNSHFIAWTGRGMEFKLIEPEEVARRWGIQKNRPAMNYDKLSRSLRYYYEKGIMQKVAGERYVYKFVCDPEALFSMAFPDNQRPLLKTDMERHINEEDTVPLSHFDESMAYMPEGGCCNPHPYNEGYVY", "settings": "protein: recombinant; tags: N-terminal GST; dsDNA, one strand shown", "summary_of_the_method": "as §1"}, "ERF": {"target": "T6, ERF (Homo sapiens, UniProt P50548 1-548)", "T6 sequence": "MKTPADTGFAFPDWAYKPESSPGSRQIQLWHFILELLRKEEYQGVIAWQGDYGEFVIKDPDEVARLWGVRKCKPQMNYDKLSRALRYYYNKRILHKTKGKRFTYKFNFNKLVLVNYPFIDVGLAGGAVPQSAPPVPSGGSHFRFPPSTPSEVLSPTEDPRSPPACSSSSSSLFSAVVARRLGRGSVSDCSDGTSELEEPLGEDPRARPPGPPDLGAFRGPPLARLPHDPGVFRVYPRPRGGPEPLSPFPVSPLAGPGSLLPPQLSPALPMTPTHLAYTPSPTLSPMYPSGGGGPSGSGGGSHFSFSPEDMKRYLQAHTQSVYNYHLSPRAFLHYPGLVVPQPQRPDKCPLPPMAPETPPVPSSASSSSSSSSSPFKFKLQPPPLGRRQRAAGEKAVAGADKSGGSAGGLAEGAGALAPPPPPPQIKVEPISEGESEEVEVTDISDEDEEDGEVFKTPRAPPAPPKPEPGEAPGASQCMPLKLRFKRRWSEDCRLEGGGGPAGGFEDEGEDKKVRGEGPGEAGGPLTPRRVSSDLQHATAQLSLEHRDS", "settings": "protein: recombinant; tags: N-terminal GST; dsDNA, one strand shown", "summary_of_the_method": "as §1"}}}
{"sequence": "TTAGCC", "values": [{"measurement": "binding signal", "setting": "GABPA", "result": "1.01 fold enrichment (6-mer frequency, TF over GST control)"}, {"measurement": "binding signal", "setting": "ELF1", "result": "1.06 fold enrichment (6-mer frequency, TF over GST control)"}, {"measurement": "binding signal", "setting": "EHF", "result": "1.03 fold enrichment (6-mer frequency, TF over GST control)"}, {"measurement": "binding signal", "setting": "SPIB", "result": "1 fold enrichment (6-mer frequency, TF over GST control)"}, {"measurement": "binding signal", "setting": "ELK3", "result": "1.02 fold enrichment (6-mer frequency, TF over GST control)"}, {"measurement": "binding signal", "setting": "HSF1", "result": "1.45 fold enrichment (6-mer frequency, TF over GST control)"}, {"measurement": "binding signal", "setting": "SPIC", "result": "1.04 fold enrichment (6-mer frequency, TF over GST control)"}, {"measurement": "binding signal", "setting": "ELF4", "result": "1.01 fold enrichment (6-mer frequency, TF over GST control)"}, {"measurement": "binding signal", "setting": "ETV2", "result": "1.06 fold enrichment (6-mer frequency, TF over GST control)"}, {"measurement": "binding signal", "setting": "CRX", "result": "2.22 fold enrichment (6-mer frequency, TF over GST control)"}, {"measurement": "binding signal", "setting": "ETV1", "result": "1.02 fold enrichment (6-mer frequency, TF over GST control)"}, {"measurement": "binding signal", "setting": "ERF", "result": "1.07 fold enrichment (6-mer frequency, TF over GST control)"}]}
{"sequence": "GGAATG", "values": [{"measurement": "binding signal", "setting": "HSF1", "result": "1.25 fold enrichment (6-mer frequency, TF over GST control)"}]}
{"sequence": "GATCGA", "values": [{"measurement": "binding signal", "setting": "HSF1", "result": "1.07 fold enrichment (6-mer frequency, TF over GST control)"}]}
